The values below come from PubChem BioAssay (NCATS).

The nature of assay [1]: qHTS for Inhibitors of the Functional Ribonucleoprotein Complex (vRNP) of Lassa (LASV) Arenavirus: LASV Primary Screen - GLuc reporter signal (AID 1347082; calls by dose curve; tested in HEK293 reporter line; also: nearly all actives have a fitted effect of over 60% in size; also: potency is read from the fitted curve at half-maximal effect; as to activity change, negative = inhibition: % is scaled to controls: 0 for no effect and ±100 for the full control effect). As to conditions: LASV minigenome vRNP, Gaussia luciferase reporter; series mostly up to 57.5 µM. On the technique in general: qHTS replaces the single test concentration by a dilution series.
The nature of assay [2]: qHTS for Inhibitors of the Functional Ribonucleoprotein Complex (vRNP) of Lassa (LASV) Arenavirus: Viability assay - alamar blue signal for LASV Primary Screen (AID 1347083; calls by dose curve; tested in HEK293 reporter line; also: nearly all actives have a fitted effect of over 80% in size; also: potency is read from the fitted curve at half-maximal effect). The settings on record: cell viability, alamar blue fluorescence (LASV minigenome counter-screen); series mostly up to 57.5 µM.
Assay [3] is described as follows: qHTS for Inhibitors of the Functional Ribonucleoprotein Complex (vRNP) of Lymphocytic Choriomeningitis Arenaviruses (LCMV): Viability assay - alamar blue signal for LCMV Primary Screen (AID 1347085; calls by dose curve; tested in HEK293 reporter line; also: nearly all actives have a fitted effect of over 80% in size; also: potency is read from the fitted curve at half-maximal effect). As to conditions: alamar blue viability counter-screen, LCMV vRNP screen cells; series mostly up to 57.5 µM.
Assay [4] concerns the target Nucleoprotein (Lymphocytic choriomeningitis virus (strain Armstrong)) (UniProt P09992). As to the kind of experiment: qHTS for Inhibitors of the Functional Ribonucleoprotein Complex (vRNP) of Lymphocytic Choriomeningitis Arenaviruses (LCMV): LCMV Primary Screen - GLuc reporter signal (AID 1347086). Also: nearly all actives have a fitted effect of over 70% in size. Also: potency is read from the fitted curve at half-maximal effect. As to activity change, negative = inhibition: % is scaled to controls: 0 for no effect and ±100 for the full control effect. The settings on record: LCMV minigenome vRNP cell assay, Gaussia luciferase reporter; series mostly up to 57.5 µM.

Assay [5] can be described thus: Cytotoxicity counterscreen for inhibitors of SARS-CoV-2 cell entry (AID 1645845). Also: nearly all actives have a fitted effect of over 50% in size. As to activity change, negative = cytotoxicity: % is scaled to controls: 0 for no effect and ±100 for the full control effect. As to conditions: cell viability (SARS-CoV-2 entry assay cells); series mostly up to 57.1 µM. The essentials: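 48 h compound treatment (after 1 h preincubation), HEK293-ACE2 cells, 37 C/5% CO2; ATP luminescence endpoint; normalized to cell wells and media blanks.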
In general terms: Counterscreens check selectivity or assay interference.

Assay [6] can be described thus: Primary qHTS for small molecule stabilizers of the endoplasmic reticulum resident proteome: Secreted ER Calcium Modulated Protein (SERCaMP) assay (AID 1508630; active = well fitted inhibition curve with a large enough effect; also: % is scaled to controls: 0 for no effect and ±100 for the full control effect). As to conditions: SH-SY5Y GLuc-SERCaMP (Gaussia luciferase released on ER calcium loss) secretion, thapsigargin, luminescence; series mostly up to 38.4 µM. The essentials: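 GLuc-SERCaMP-expressing SH-SY5Y cells, pretreated 16 h with compound, are challenged with thapsigargin to empty ER calcium stores; after 4 h, coelenterazine is added directly to the medium and luminescence is imaged.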

Assay [7] is described as follows: Primary qHTS to identify inhibitors of SARS-CoV-2 cell entry (AID 1645846). Also: nearly all actives have a fitted effect of over 45% in size. The settings on record: SARS-CoV-2 pseudovirus cell entry assay, luminescence; activity change, negative = inhibition: at 57.1 µM (top of the series) unless noted; series mostly up to 57.1 µM. The essentials: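 Luminescence readout (Bright-Glo luciferase) 48 h after pseudoparticle addition. HEK293-ACE2 cells, 1500/well; compound pre-incubation 1 h; Normalized to spike PP and bald PP.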

Records with an inconclusive call do not appear. Calls of active or inactive are those of the source. Unless noted, calls follow the shape of the full dose curve.

Chain of Nucleoprotein (Lymphocytic choriomeningitis virus (strain Armstrong)) (P09992 whole entry, looked up): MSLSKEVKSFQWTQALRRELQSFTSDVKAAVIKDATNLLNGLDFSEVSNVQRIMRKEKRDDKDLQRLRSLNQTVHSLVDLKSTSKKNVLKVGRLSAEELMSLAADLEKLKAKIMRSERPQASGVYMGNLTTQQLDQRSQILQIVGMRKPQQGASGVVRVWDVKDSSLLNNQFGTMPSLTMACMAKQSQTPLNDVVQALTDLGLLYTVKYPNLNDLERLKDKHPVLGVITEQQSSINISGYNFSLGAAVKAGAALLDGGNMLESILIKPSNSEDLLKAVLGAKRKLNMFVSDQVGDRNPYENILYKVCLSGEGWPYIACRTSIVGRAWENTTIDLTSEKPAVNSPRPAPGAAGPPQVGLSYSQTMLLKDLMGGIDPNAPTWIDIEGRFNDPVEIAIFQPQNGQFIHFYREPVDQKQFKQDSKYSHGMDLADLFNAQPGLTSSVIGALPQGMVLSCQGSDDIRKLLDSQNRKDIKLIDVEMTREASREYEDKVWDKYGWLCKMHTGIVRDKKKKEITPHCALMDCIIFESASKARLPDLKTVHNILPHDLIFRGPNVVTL

Regarding `CC(C)(C)OC(=O)N[C@H]1CCCCCC=C[C@@H]2C[C@@]2(C(=O)NS(=O)(=O)C2CC2)NC(=O)[C@@H]2C[C@@H](OC(=O)N3Cc4cccc(F)c4C3)CN2C1=O`, the Potency entry in assay [1], in assay [2], in assay [3], in assay [4] and in assay [5] was “inactive” in each case.
`O=C1CCC[C@H]2[C@H]3CCCN4CCCC(=CN12)[C@@H]34`: the Potency result in assay [1], in assay [2], in assay [3], in assay [4] and in assay [6] was “inactive” throughout.
Turning to `C[C@H](O)[C@@H]1C(=O)N2C(C(=O)O)=C(S[C@@H]3CN[C@H](CNS(N)(=O)=O)C3)[C@@H](C)[C@@H]12`, the Potency result in assay [1], in assay [2], in assay [3], in assay [4], in assay [5] and in assay [7] was “inactive” in each case.
With `O=[N+]([O-])c1cn2c(n1)OC[C@@H](OCc1ccc(OC(F)(F)F)cc1)C2`, the Potency result in assay [1], in assay [2], in assay [3], in assay [4] and in assay [5] was “inactive” in each case. Moreover, the activity change, negative = inhibition in assay [7] is -9.12%.
As to `COc1c(N2C[C@@H]3CCCN[C@H]3C2)c(F)cc2c(=O)c(C(=O)O)cn(C3CC3)c12`, the Potency result in assay [1], in assay [2], in assay [3], in assay [4] and in assay [5] was “inactive” in each case. Moreover, the activity change, negative = inhibition in assay [7] was 2.05%.
Regarding `O=c1ncn2nc(Sc3ccc(F)cc3F)ccc2c1-c1c(Cl)cccc1Cl`, the Potency result in assay [1], in assay [2], in assay [3], in assay [4] and in assay [5] was “inactive” in each case.
Take `COc1ccc(C(=O)CC2(O)C(=O)Nc3c(Cl)ccc(Cl)c32)cc1` (stereo not drawn): the Potency in assay [1] is 24.3 µM (active); in assay [2], 1.53 µM (active); in assay [3], 0.432 µM (active); in assay [4], 2.73 µM (active). In assay [5], the Potency entry is “inactive”.
Consider `C[C@H](NC(=O)C(=O)Nc1ccccc1C(C)(C)C)C(=O)N[C@@H](CC(=O)O)C(=O)COc1c(F)c(F)cc(F)c1F`, for which the Potency entry in assay [1], in assay [2], in assay [3], in assay [4] and in assay [5] was “inactive” in each case. In addition, the activity change, negative = inhibition in assay [7] was -42.2%.
As to `C[C@]12CC[C@@H]3c4ccc(O)cc4C[C@@H](CCCCCCCCCS(=O)CCCC(F)(F)C(F)(F)F)[C@H]3[C@H]1CC[C@H]2O` (stereo partly drawn), the Potency entry in assay [1], in assay [2], in assay [3], in assay [4] and in assay [5] was “inactive” each time.
For the compound `Cc1cnc(C(=O)O)c[n+]1[O-]`, the Potency entry in assay [1], in assay [2], in assay [3], in assay [4] and in assay [5] was “inactive” in each case. Also, the activity change, negative = inhibition in assay [7] is -9.41%.
In the case of `CCc1c(O)cc(O)c(C(=O)c2ccc(OCCN3CCOCC3)c(OC)c2)c1CC(=O)N(CCOC)CCOC`, the Potency in assay [1] was 12.2 µM (active); in assay [2], 6.11 µM (active); in assay [3], 5.44 µM (active); in assay [4] it was 3.43 µM (active). Besides, the Potency entry in assay [5] is “inactive”.
On to `CC[C@@H]([C@H](C)O)n1ncn(-c2ccc(N3CCN(c4ccc(OCC5CO[C@@](Cn6cncn6)(c6ccc(F)cc6F)C5)cc4)CC3)cc2)c1=O` (stereo partly drawn), for which the Potency result in assay [1], in assay [2], in assay [3], in assay [4] and in assay [5] was “inactive” throughout.
With `O=C(CO)N1CCC(c2[nH]nc(-c3ccc(Cl)cc3)c2-c2ccncn2)CC1`, the Potency result in assay [1], in assay [2], in assay [3], in assay [4] and in assay [5] was “inactive” each time.
`Oc1cc2c(cc1O)C1c3ccc(O)c(O)c3OCC1(O)C2` (stereo not drawn): the Potency result in assay [1], in assay [2], in assay [3], in assay [4] and in assay [5] was “inactive” each time.
`COc1ccc(S(=O)(=O)Nc2cc(-c3c(O)ccc4ccccc34)c(O)c3ccccc23)cc1`: the Potency result in assay [1], in assay [2], in assay [3], in assay [4] and in assay [5] was “inactive” each time.
Turning to `COc1ccc2c(Oc3ccc(NC(=O)c4c(C)n(CC(C)(C)O)n(-c5ccccc5)c4=O)cc3F)ccnc2c1`, the Potency entry in assay [1], in assay [2], in assay [3], in assay [4] and in assay [5] was “inactive” each time.
Take `CC(=O)NC(CS)C(=O)O` (stereo not drawn): the Potency entry in assay [1], in assay [2], in assay [3], in assay [4] and in assay [5] was “inactive” each time. Moreover, in assay [7], the activity change, negative = inhibition is -1.31%.
Take `Nc1cccc(-c2cc3c(Oc4cccc(O)c4)ncnc3[nH]2)c1`: the Potency entry in assay [1], in assay [4] and in assay [5] was “inactive” each time. Moreover, the results for the Potency in assay [2] and in assay [3] were 34.3 µM (active) and 30.6 µM (active), respectively.
For `CC(C)(C)OC(=O)CN(Cc1ccc(Cl)cc1)Cc1ccc([N+](=O)[O-])s1`, the Potency result in assay [1], in assay [2], in assay [3], in assay [4] and in assay [5] was “inactive” each time.
As for `CCN1CCN(c2ccc(Nc3cc(N(C)C(=O)Nc4c(Cl)c(OC)cc(OC)c4Cl)ncn3)cc2)CC1`, the Potency entry in assay [1], in assay [2], in assay [3], in assay [4], in assay [5] and in assay [7] was “inactive” throughout.
For the compound `c1ccc2c(Oc3nc(Nc4ccc(N5CCOCC5)cc4)c4ncn(C5CCCCC5)c4n3)cccc2c1`, the Potency result in assay [1], in assay [2], in assay [3], in assay [4] and in assay [5] was “inactive” each time. Further, in assay [7], the activity change, negative = inhibition is -17.3%.
In the case of `CNc1nc(Nc2ccc(C(=O)N3CCOCC3)cc2OC)ncc1Cl`, the Potency entry in assay [1], in assay [3], in assay [4], in assay [5] and in assay [7] was “inactive” throughout. For the same compound, the Potency in assay [2] is 24.3 µM (active).
As to `C[C@]12CCC3c4ccc(O)cc4CCC3C1CCC2=O` (stereo partly drawn), the Potency entry in assay [1], in assay [2], in assay [3], in assay [4], in assay [5] and in assay [7] was “inactive” throughout.
Consider `O=C(O)c1cc(O)c2c(c1)C(=O)c1cccc(O)c1C2=O`, for which the Potency entry in assay [1], in assay [2], in assay [3], in assay [4] and in assay [5] was “inactive” in each case.
For `Cn1c(CNc2ccc(C(=N)N)cc2)nc2cc(C(=O)N(CCC(=O)O)c3ccccn3)ccc21`, the Potency result in assay [1], in assay [2], in assay [3] and in assay [4] was “inactive” each time. The activity change, negative = cytotoxicity in assay [5] is -8.56% [at 0.702 µM] (inactive). Also, in assay [7], the activity change, negative = inhibition is -9.36% [at 0.702 µM].
In the case of `O=C(O)Cc1cccc(OCCCN(Cc2cccc(C(F)(F)F)c2Cl)CC(c2ccccc2)c2ccccc2)c1`, the Potency result in assay [1], in assay [2], in assay [3], in assay [4] and in assay [5] was “inactive” throughout.
As to `OC[C@@H](O)[C@@H](O)[C@H](O)[C@@H](O)CO`, the Potency result in assay [1], in assay [2], in assay [3], in assay [4], in assay [5] and in assay [7] was “inactive” each time.
For the compound `CC(=O)SCC(Cc1ccccc1)C(=O)NCC(=O)OCc1ccccc1` (stereo not drawn), the Potency in assay [1] is 1.09 µM (active); in assay [2], 0.432 µM (active); in assay [3], 0.172 µM (active); in assay [4], 0.273 µM (active). Further, the Potency entry in assay [5] is “inactive”. Also, the activity change, negative = inhibition in assay [7] is -34.7%.
